Assay results from PubChem BioAssay (NCI).
About 83,000 compounds went through this panel and 20% of them were active in at least one assay; those are over-represented in the sample as a whole.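 Activity criterion: percent growth below 10, measured after cells in 96-well plates were exposed to a single compound concentration for 48 hours.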 Activity calls are given as the source filed them.

Tests used:
Assay in all cases: NCI-60 one-dose screen, 48 h (100 = growth as untreated, 0 = no growth, -100 = all killed)
Conditions in all cases: 10 µM unless noted
T-47D breast = system: T-47D breast
BT-549 breast = system: BT-549 breast
MDA-MB-435 melanoma = system: MDA-MB-435 melanoma
SW-620 colon = system: SW-620 colon
MCF7 breast = system: MCF7 breast
HCT-116 colon = system: HCT-116 colon
KM12 colon = system: KM12 colon
HCC-2998 colon = system: HCC-2998 colon

Measured: growth

O=C(CC(C(=O)c1ccccc1)N1CCN(Cc2ccccc2)CC1)c1ccccc1 (configuration not stated)
inactive: T-47D breast 45.6% | BT-549 breast 101% | MDA-MB-435 melanoma 109% | SW-620 colon 11.8% | MCF7 breast 52.1% | HCT-116 colon 22.8% | KM12 colon 101%

O=C(C(=O)c1cc(Br)ccc1O)c1cc(Br)ccc1O
inactive: BT-549 breast 21.7% | MDA-MB-435 melanoma 49.8% | SW-620 colon 66.5% | MCF7 breast 36.5% | HCT-116 colon 40.3% | KM12 colon 48.6%
active: T-47D breast 8.38%

Clc1ccc2c(c1)C(Br)c1cc(Cl)cc(Cl)c1-2 (configuration not stated)
inactive: T-47D breast 73% | BT-549 breast 87.3% | MDA-MB-435 melanoma 85.7% | SW-620 colon 60.4% | MCF7 breast 69% | HCT-116 colon 65.4% | KM12 colon 98.3%

Cc1ccc(S(=O)(=O)N2CCN(C(=O)CSc3nc4ccc(C)cc4[nH]3)CC2)cc1
inactive: T-47D breast 99.8% | BT-549 breast 106% | MDA-MB-435 melanoma 109% | SW-620 colon 102% | MCF7 breast 98.3% | HCT-116 colon 103% | HCC-2998 colon 122% | KM12 colon 105%

CCOC(=O)OCC(=O)[C@@]1(O)CC[C@H]2[C@@H]3CCC4=CC(=O)CC[C@]4(C)[C@H]3[C@@H](O)C[C@@]21C
inactive: T-47D breast 91.4% | BT-549 breast 101% | MDA-MB-435 melanoma 111% | SW-620 colon 98.3% | MCF7 breast 94.9% | HCT-116 colon 98.3% | KM12 colon 106%

COc1cc(/C=C2\CN(S(=O)(=O)c3ccc(C)cc3)C/C(=C\c3cc(CN4CCOCC4)c(O)c(OC)c3)C2=O)cc(CN2CCOCC2)c1O
inactive: T-47D breast 63.9% | MCF7 breast 10.6%
active: BT-549 breast -21.8% | MDA-MB-435 melanoma -19.7% | SW-620 colon 3.91% | HCT-116 colon -83.3% | HCC-2998 colon -89.3% | KM12 colon -74.4%

Oc1c(Cl)cc(Oc2cc(Cl)c(O)c(CN3CCOCC3)c2)cc1CN1CCOCC1
inactive: T-47D breast 69.7% | BT-549 breast 96.5% | MDA-MB-435 melanoma 101% | SW-620 colon 98.3% | MCF7 breast 94.4% | HCT-116 colon 87% | KM12 colon 102%

O=CNc1ccc2c(c1)Cc1cc([N+](=O)[O-])ccc1-2
inactive: T-47D breast 29.1% | BT-549 breast 16.5% | SW-620 colon 32.4% | MCF7 breast 16.3% | HCT-116 colon 11.7% | KM12 colon 13.9%
active: MDA-MB-435 melanoma -27.9%

COc1ccc(NS(=O)(=O)N2CCCCC2)cc1
inactive: T-47D breast 95.3% | BT-549 breast 104% | MDA-MB-435 melanoma 116% | SW-620 colon 98% | MCF7 breast 108% | HCT-116 colon 103% | KM12 colon 110%

Cc1cc(=O)oc2cc(OCCn3c(C)nn(-c4ccc(Cl)cc4)c3=O)ccc12
active: MDA-MB-435 melanoma -38.6%
inactive: T-47D breast 47.4% | BT-549 breast 56.7% | MCF7 breast 15.8% | HCT-116 colon 15.1% | HCC-2998 colon 46.7% | KM12 colon 31.4%

N#Cc1c(NC(=O)c2ccco2)[n+]([O-])c2ccccc2[n+]1[O-]
inactive: T-47D breast 90.8% | BT-549 breast 92.9% | MDA-MB-435 melanoma 107% | MCF7 breast 71.3% | HCT-116 colon 93.8% | HCC-2998 colon 98.3% | KM12 colon 109%

CN(C)c1ncnc2c1ncn2C1CCCCO1 (configuration not stated)
inactive: T-47D breast 105% | BT-549 breast 101% | MDA-MB-435 melanoma 111% | MCF7 breast 96.6% | HCT-116 colon 104% | HCC-2998 colon 96.7% | KM12 colon 112%

N#Cc1c(-c2ccccc2)cc(-c2ccccc2)n(CCCC(=O)O)c1=O
inactive: T-47D breast 89.1% | BT-549 breast 83.6% | MDA-MB-435 melanoma 104% | MCF7 breast 60% | HCT-116 colon 93% | HCC-2998 colon 103% | KM12 colon 103%

C=C(CN1CCc2c([nH]c3ccccc23)C1)c1ccc(C(=O)Nc2ccon2)cc1
inactive: T-47D breast 22.8% | BT-549 breast 55.4% | MDA-MB-435 melanoma 101% | SW-620 colon 102% | MCF7 breast 87.7% | HCT-116 colon 91.9% | KM12 colon 141%

COC(=O)[C@H](CCCCNC(=O)OCc1ccccc1)NC(=O)[C@@H](NC(=O)Nc1cc(C(F)(F)F)cc(C(F)(F)F)c1)C(C)C
active: T-47D breast -57.6% [100 µM] | MDA-MB-435 melanoma -86% [100 µM] | MCF7 breast -18.2% [100 µM] | HCT-116 colon -86.6% [100 µM] | HCC-2998 colon -43.4% [100 µM] | KM12 colon 7.99% [100 µM]
inactive: BT-549 breast 47.1% [100 µM]

O=C(Oc1ccccc1)C(Br)C(Br)c1ccccc1 (configuration not stated)
inactive: T-47D breast 94% | BT-549 breast 99.9% | MDA-MB-435 melanoma 94.5% | MCF7 breast 49.5% | HCT-116 colon 61.2% | KM12 colon 71.9%
active: SW-620 colon -77%

O=C(NC1CCS(=O)(=O)C1)c1ccc(C(=O)c2ccccc2)cc1 (configuration not stated)
inactive: T-47D breast 107% | BT-549 breast 121% | MDA-MB-435 melanoma 101% | MCF7 breast 105% | HCT-116 colon 104% | HCC-2998 colon 103% | KM12 colon 125%

Oc1ccc(/C=N/Nc2nc3ccccc3s2)c(O)c1
inactive: T-47D breast 26.8% | BT-549 breast 43.8% | MDA-MB-435 melanoma 39.7% | SW-620 colon 41.9% | MCF7 breast 26.5% | HCT-116 colon 25.2% | KM12 colon 15.7%

C[C@H](C(=O)N[C@@H](Cc1ccc(-c2ccccc2)cc1)C(=O)NC1CC(C)(C)NC(C)(C)C1)c1ccc(-c2ccccc2)c(F)c1
active: T-47D breast -37.2% | BT-549 breast -19.8% | MDA-MB-435 melanoma -90.1% | MCF7 breast -50.9% | HCT-116 colon -85.8% | HCC-2998 colon -83% | KM12 colon -80%

CC(=O)[C@H]1CC[C@H]2[C@@H]3C[C@H](C)C4=CC(=O)CC[C@]4(C)[C@H]3C(=O)C[C@]12C
inactive: T-47D breast 87.5% | BT-549 breast 98% | MDA-MB-435 melanoma 119% | SW-620 colon 98.6% | MCF7 breast 99.3% | HCT-116 colon 93.1% | KM12 colon 110%

COc1ccc2[nH]c(=O)c(CNc3ccc(Nc4nccc(-c5ccc(Cl)cc5)n4)cc3)cc2c1
inactive: T-47D breast 65.9% | BT-549 breast 104% | MDA-MB-435 melanoma 104% | MCF7 breast 71.8% | HCT-116 colon 91.1% | HCC-2998 colon 106% | KM12 colon 85.4%

O=C(Nc1ccccc1OC(=O)c1ccccc1)c1ccccc1
active: HCT-116 colon 9.26%
inactive: T-47D breast 67% | BT-549 breast 72.7% | MDA-MB-435 melanoma 104% | SW-620 colon 23.6% | MCF7 breast 27.2% | KM12 colon 25.7%

CC(=O)OC1Oc2cc(C)c(C)cc2-c2oc(=O)c(-c3ccccc3)cc21 (configuration not stated)
active: MDA-MB-435 melanoma -19.6% | KM12 colon 7.26%
inactive: T-47D breast 43.8% | BT-549 breast 24.9% | MCF7 breast 10.9% | HCT-116 colon 14% | HCC-2998 colon 41.4%

O=C(CSc1nnc(-c2cc(-c3ccccc3)nc3ccccc23)o1)c1ccc(Br)cc1
inactive: T-47D breast 102% | BT-549 breast 96.9% | MDA-MB-435 melanoma 104% | MCF7 breast 111% | HCT-116 colon 101% | HCC-2998 colon 113% | KM12 colon 107%

CCOc1cc(/C=C/C(=O)CC(=O)/C=C/c2ccc(OC(=O)CNc3nc4ccc(OC)cc4s3)c(OCC)c2)ccc1OC(=O)CNc1nc2ccc(OC)cc2s1
inactive: T-47D breast 79.7% | HCC-2998 colon 39.6%
active: BT-549 breast -1.58% | MDA-MB-435 melanoma -22.2% | MCF7 breast 9.28% | HCT-116 colon 4.31% | KM12 colon 9.4%

Cn1c(=O)c2[nH]c(=S)n(Cc3ccccc3)c2n(C)c1=O
inactive: T-47D breast 98.8% | BT-549 breast 106% | MDA-MB-435 melanoma 119% | SW-620 colon 100% | MCF7 breast 101% | HCT-116 colon 98.2% | KM12 colon 109%

COc1cc(C2CC(c3ccc(C)cc3)=NN2C=O)ccc1OCCN(C)C (configuration not stated)
inactive: T-47D breast 90.6% | BT-549 breast 80.7% | MDA-MB-435 melanoma 102% | MCF7 breast 92.5% | HCT-116 colon 88.9% | HCC-2998 colon 98.4% | KM12 colon 101%

CCC(C)C1NC(=O)C(CCNCS(=O)(=O)O)NC(=O)C(NC(=O)C(CCNCS(=O)(=O)O)NC(=O)C(NC(=O)C(CCNCS(=O)(=O)O)NC(=O)CCCCC(C)C)C(C)O)CCNC(=O)C(C(C)O)NC(=O)C(CCNCS(=O)(=O)O)NC(=O)C(CCNCS(=O)(=O)O)NC(=O)C(C(C)CC)NC1=O (configuration not stated)
active: MDA-MB-435 melanoma -56.2%
inactive: T-47D breast 49.2% | BT-549 breast 66.3% | MCF7 breast 18.7% | HCT-116 colon 31.7% | HCC-2998 colon 65.1%
